Compounds with a hit are over-represented: about 18% of the library has one in this group of screens.
DT40 TDP1 CPT – growth inhibition of DT40 Tdp1-/-;hTDP1 cells with camptothecin (screen for TDP1 inhibitors) | chicken DT40 Tdp1-/-;hTDP1 cells + 20 nM CPT, ATP luminescence, 48 h | Potency, µM (titrated, usually from 46.2 µM), for inactives: at the highest dose activity change, negative = growth inhibition, hits mostly inhibitors | 12% of 420,000 active; further: nearly all actives have a fitted effect of over 55% in size
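Cell growth measured by CellTiter-Glo luminescence after a minimum 48 h, 37 C compound exposure with 20 nM CPT in Tdp1-knockout DT40 cells stably expressing hTDP1, seeded 400/well; qHTS titration format.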
TDP1 cell noCPT – qHTS for Inhibitors of human tyrosyl-DNA phosphodiesterase 1 (TDP1): qHTS in cells in absence of CPT | DT40 Tdp1-/- hTDP1 cells, no CPT, ATP luminescence, 48 h | Potency, µM (doses to about 46.2 µM), for inactives: top-dose activity change, negative = growth inhibition, usual class: inhibitors | 15% of 420,000 active | AID 686978, 2013; further: nearly all actives have a fitted effect of over 55% in size
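Seeded 400 DT40-hTDP1 cells/well (vehicle DMSO, no 20 nM CPT); pinned compounds; ≥48 hr at 37 °C; CellTiter-Glo luminescence as viability measure.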
PLK1 PBD inh – inhibitors of human PLK1 polo-box domain binding; P53350; Potency, µM, without a hit: max response, negative = inhibition, most hits filed as inhibitors; AID 720504; Plk1 PBD binding of FITC phosphopeptide, fluorescence polarization; 2.8% of 360,000 active; further: series mostly up to about 57 µM; nearly all actives have a fitted effect of over 65% in size
Target sequence (P53350 whole entry, looked up, the tested form may be a part): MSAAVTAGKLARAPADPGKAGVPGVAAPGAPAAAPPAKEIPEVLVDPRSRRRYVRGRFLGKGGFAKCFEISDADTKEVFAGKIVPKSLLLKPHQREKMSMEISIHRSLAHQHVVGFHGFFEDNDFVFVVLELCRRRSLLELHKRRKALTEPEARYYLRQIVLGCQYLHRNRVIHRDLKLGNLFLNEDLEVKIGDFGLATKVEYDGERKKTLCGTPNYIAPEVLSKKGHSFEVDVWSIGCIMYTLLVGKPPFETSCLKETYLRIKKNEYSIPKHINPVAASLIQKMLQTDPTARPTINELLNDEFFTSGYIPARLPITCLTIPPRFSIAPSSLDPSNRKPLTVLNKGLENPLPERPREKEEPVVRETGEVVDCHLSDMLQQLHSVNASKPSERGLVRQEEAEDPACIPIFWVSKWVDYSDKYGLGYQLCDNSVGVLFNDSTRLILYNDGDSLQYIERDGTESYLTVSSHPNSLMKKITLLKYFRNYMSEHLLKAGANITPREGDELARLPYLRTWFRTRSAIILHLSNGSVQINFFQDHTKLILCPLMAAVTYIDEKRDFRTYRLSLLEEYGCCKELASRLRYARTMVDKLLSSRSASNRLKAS
TDP1 inh – blocks human tyrosyl-DNA phosphodiesterase 1. recombinant TDP1, AlphaScreen DNA substrate cleavage. 0.28% of 350,000 active. Potency, µM (highest dose often 130 µM), without a hit: at the highest dose activity change, negative = inhibition, actives largely listed as inhibitors; further: nearly all actives have a fitted effect of over 40% in size
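Enzyme-compound mixtures sat 15 min at room temperature, followed by a 5 min reaction with 15 nM final substrate and 10 min with AlphaScreen beads. Recombinant human Tdp1 was used at 1 nM final.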
GCN5L2 inh – inhibitors of human GCN5L2 histone acetyltransferase; Q92830; 0.21% of 390,000 active; GCN5L2 HAT assay, ThioGlo1 CoA-SH fluorescence; Potency, µM (doses to about 58.9 µM), inactives show at the highest dose activity change, negative = inhibition, hits mostly inhibitors
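Titration-based screen in which CoA formation is detected via maleimide probe ThioGlo1 (50uM) turning fluorescent on thiol reaction; substrates H3(1-25) 75uM and acetyl-CoA 70uM, GCN5L2 20nM, 20 min incubation at room temperature.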
VDR inh – inhibitors of human vitamin D receptor | 0.93% of 400,000 active | VDR-SRC2-3 peptide fluorescence polarization, 2 h | AID 504847 | Potency, µM, without a hit: max response, negative = inhibition, hits mostly inhibitors
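Two reagent solutions held at 4 deg C in the dark were dispensed, compounds pinned at 23 nl, and the mixture incubated 2 h at room temperature. Read-out: fluorescence polarization of VDR–SRC2-3 peptide binding.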
* hit, by the source's call; u = inconclusive; x = no result shown; ! = not active in a repeat; [ ] = dose if it differs, or a comment. The call rests on the fitted dose curve; in most records, active means well fitted curve in the direction sought with a large enough effect; inconclusive means small, poorly fitted or top-dose-only effect, or another doubt; inactive means no such curve, though single readings can be large; an effect the other way counts as inactive or inconclusive. On the % scale 0 is the no-effect control and ±100 the full control effect; potency means the concentration at half of the fitted maximal effect.

SMILES	DT40 TDP1 CPT	TDP1 cell noCPT	PLK1 PBD inh	TDP1 inh	GCN5L2 inh	VDR inh
COc1ccccc1NC(=O)CN(c1ccccc1)S(=O)(=O)c1ccccc1	-19.9%	-23.9%	-0.2%	x	-9.5%	6.2%
OC[C@@H]1CN(Cc2ccc3c(c2)OCO3)C[C@H](n2cnc3c(N4CCN(c5ccccc5)CC4)ncnc32)O1	18.4µM*	u	0.8%	x	x	x
CCc1nc2c(OCC3CCCCC3)cccn2c1N(C=O)Cc1ccc(OC)cc1	20.6µM*	20.6µM*	0.5%	x	x	x
O=C(Nc1ccccc1Cl)c1ccccc1	1.8%	-0.6%	9.6%	0.0%	-5.4%	-7.2%
CCN(CC)CCn1c(SCC(=O)Nc2ccc(F)cc2)nc2c(sc3ccccc32)c1=O	x	x	x	-2.5%	-7.3%	x
Clc1ccc(-c2cc3ccccc3nc2N2CCCC2)cc1	u	18.4µM*	-8.8%	x	-6.7%	4.4%
Brc1ccc(/C=N/Nc2ncnc3c2cnn3Cc2ccccc2)cc1	18.4µM*	14.6µM*	-1.2%	6.0%	1.7%	6.5%
CCOC(=O)c1c(S(=O)(=O)N2CCC(C(=O)Nc3ncccc3C)CC2)c(C)n(C)c1C	-12.5%	1.2%	x	7.4%	3.8%	4.9%
O=C(N=Nc1c(O)[nH]c2ccccc12)c1ccccc1NS(=O)(=O)c1cccs1	16.4µM*	-29.2%	-5.5%	3.5%	-2.7%	-2.4%
CCCCNc1nc(-c2ccccc2)nc(-n2ccnc2)n1	-21.0%	u	-6.7%	3.6%	-2.4%[0.501 µM]	-8.4%
COCCCN1C(=O)C(CC(=O)NCCN2CCOCC2)CC(C(=O)N2CCCCCC2)=C1C (centres undefined)	-12.2%	-11.2%	-5.2%	x	x	x
O=C(NCCc1ccccc1)C1CCN(c2nc3ccccc3nc2C(F)(F)F)CC1	u	u	x	-10.5%	4.3%	-6.8%
COc1cccc(NC(=O)CN(C)C(=O)c2cc(C)oc2C)c1	2.0%	24.2%	-6.7%	1.3%	0.0%	1.9%
Cc1ccc(S(=O)(=O)N2CCCCC2)cc1C(=O)Nc1ccc(S(=O)(=O)Nc2ncccn2)cc1	2.5%	4.3%	-28.0%	31.6µM*	-9.0%	u
CCC(=O)NC(c1ccco1)c1cc([N+](=O)[O-])c2cccnc2c1O (centres undefined)	x	x	x	1.6%	x	x
COc1ccc(NC(=O)/C=C/c2cc(OC)c(OC)c(OC)c2)cn1	-0.5%	14.1%	0.8%	4.6%	-3.7%	8.0%
O=S1(=O)NC(=NCc2ccco2)c2ccccc21	-12.3%	-12.7%	-13.5%	0.0%	-21.5%	2.9%
CSCCC1NC2(C(=O)Nc3c(Cl)cccc32)[C@@H]2C(=O)N(C3CCCC3)C(=O)[C@H]12 (some centres undefined)	-15.6%	u	-2.1%	-7.4%	-2.3%	12.2%
Cc1ccc(Cl)cc1N1CCN(C(=O)Cn2nc(C)n3c(cc4sccc43)c2=O)CC1	18.4µM*	20.6µM*	x	-1.0%	-10.7%	-16.4%
Nc1[nH]c(=S)nc2nnsc12	11.2µM*	11.2µM*	x	x	x	x
COc1ccc2c(C)c(CC(=O)N3CCN(C(=O)C4COc5ccccc5O4)CC3)c(=O)oc2c1C (centres undefined)	u	u	3.36µM*	5.0%	-7.6%	u
O=[N+]([O-])c1ccc2cn(-c3ccccc3)nc2c1	u	u	-11.1%	3.8%	0.7%	-16.4%
CC1(C)CC(=O)C=C(c2ccccc2-c2ccc3cc[nH]c3c2)C1=O	-13.8%	u	2.0%	x	x	x
COc1ccc(CNc2nc3ccccc3n2CCN2CCOCC2)cc1	-21.1%	20.6µM*	-14.2%	2.2%[56.1 µM]	-3.7%	-18.8%
CCCc1nc2cc3c(cc2[nH]1)n(C)c(=O)n3C	9.1%	17.5%	2.1%	x	-2.7%	-17.5%
SMILES	DT40 TDP1 CPT	TDP1 cell noCPT	PLK1 PBD inh	TDP1 inh	GCN5L2 inh	VDR inh
CNC(=S)N/N=C/c1ccc(OCC(=O)Nc2c(C)cc(C)cc2C)c(OC)c1	20.6µM*	u	-11.3%	0.6%	0.8%	u
c1csc(-c2nn3c(Cn4nnc5ccccc54)nnc3s2)c1	-18.9%	-9.5%	-9.4%	-2.1%	-3.9%	13.6%
O=C(N/N=C/c1cccc(F)c1)c1ccc(Cl)cc1	27.2%	-5.3%	-7.7%	x	-9.2%	-4.6%
CC(C)(C)CC(C)(C)c1ccc(O)c(CN2CCN(CCC#N)CC2)c1	u	23.1µM*	-0.4%	6.8%	-2.7%	2.3%
COCCCn1cnc2c(c1=O)c1nc3ccccc3nc1n2CCc1ccccc1	u	18.4µM*	0.0%	1.0%	-8.8%	11.5%
CC(=O)N1CCc2cc(S(=O)(=O)NC3CCCc4ccccc43)ccc21 (centres undefined)	12.6µM*	14.1µM*	-11.7%	5.2%	-3.9%	11.3%
COc1ccc2nc(C)cc(SCC(=O)N/N=C/c3cccc4ccccc34)c2c1	7.08µM*	12.6µM*	-6.8%	10.5%	1.5%	-8.9%
CCCCCCSc1ccc(-c2nc3ccc(C)cn3c2NCc2ccccc2)cc1	23.1µM*!	16.4µM*!	4.2%	0.9%	-12.2%	-9.9%
CC(C)=CCc1cc([C@@H]2COc3c(ccc4c3C=CC(C)(C)O4)C2)c(O)cc1O	18.4µM*	u	4.5%	x	x	-18.0%
COc1ccccc1NC(=O)c1ccccc1NC(=O)c1ccccn1	u	u	-4.4%	2.2%[0.505 µM]	-18.0%	-21.2%
CCOC(=O)C1CCN(c2c(Nc3ccc(C)c(C)c3)c(=O)c2=O)CC1	u	-21.5%	0.9%	5.2%	-3.3%	-7.3%
CCCC(=O)N(c1ccc2oc(C)c(C(C)=O)c2c1)S(=O)(=O)c1ccc(C)cc1	x	x	x	-1.9%	-11.8%	-1.7%
CC(=O)N/N=C(\C)c1ccc2c(c1)OCCO2	-14.5%	21.8%	3.3%	-5.0%	-7.0%	-0.5%
COCc1cc(C)nc2sc3c(c12)NC(c1ccccc1C(=O)O)N(c1cccc(C(F)(F)F)c1)C3=O (centres undefined)	29.1µM*	u	x	2.3%	-5.1%	17.2%

Compound activity deposited in PubChem BioAssay by National Center for Advancing Translational Sciences (NCATS).
